Test results taken from PubChem BioAssay (NCI).
The panel holds about 79,000 compounds, 15% with a hit somewhere; the sample as a whole holds those more often. A number with no mark means an inactive call. Active and inactive are the calls of the source. Cut-off read from the data, not from the text of the source: active = growth inhibition above about 70%; inactive = the rest.

How the values were obtained:
[1] = NCI Yeast Anticancer Drug Screen. Data for the rad50 strain (AID 155);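 note: 0% = growth of vehicle-only cultures of the same strain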; conditions: S. cerevisiae rad50 strain growth inhibition; at 50.0 µM; active compounds read high
Method in brief: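 Vehicle-treated cultures provide the reference for the growth inhibition reported for compound-exposed, repair-deficient yeast.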

[2] = NCI Yeast Anticancer Drug Screen. Data for the mec2-1 strain (AID 157); conditions: S. cerevisiae mec2-1 strain, at 50.0 µM, active compounds read high
Method in brief: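 Growth inhibition is read against vehicle-treated controls after compound exposure of the mec2-1 yeast strain, which is defective in DNA damage repair or cell cycle control.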

[3] = NCI Yeast Anticancer Drug Screen. Data for the sgs1 mgt1 strain (AID 161);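 note: 0% = growth of cultures given vehicle only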; conditions: S. cerevisiae sgs1 mgt1 strain, at 50.0 µM, active compounds read high
Method in brief: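 Yeast cells carrying a defined DNA-repair defect were exposed to test compounds. Growth inhibition was measured relative to vehicle-treated controls.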

[4] = NCI Yeast Anticancer Drug Screen. Data for the cln2 rad14 strain (AID 165);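 note: 0% = growth equal to vehicle treated cultures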; conditions: S. cerevisiae cln2 rad14 strain, at 50.0 µM, active compounds read high
Method in brief: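 Growth inhibition, relative to vehicle-treated controls, is the read-out. The test organism is a yeast strain with defined genetic alterations, cln2 rad14.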

[5] = NCI Yeast Anticancer Drug Screen. Data for the bub3 strain (AID 167); conditions: S. cerevisiae bub3 mutant strain, at 50.0 µM, active compounds read high
Method in brief: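 Mutant yeast screening strain plus compound; vehicle-treated cultures serve as the 0% inhibition reference.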

[6] = NCI Yeast Anticancer Drug Screen. Data for the mlh1 rad18 strain (AID 175); conditions: S. cerevisiae mlh1 rad18 strain growth inhibition; at 50.0 µM; active compounds read high
Method in brief: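 Cells of a genetically altered yeast strain, deficient in DNA damage repair, were treated with compound. Their growth was then compared with that of vehicle-treated cultures to give inhibition.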

SMILES | growth inhibition [1] [%] | growth inhibition [2] [%] | growth inhibition [3] [%] | growth inhibition [4] [%] | growth inhibition [5] [%] | growth inhibition [6]
COc1ccc(C(C#N)N2CCCCC2)cc1 (configuration not stated) | 21.6 | -6.25 | -13.5 | 22.1 | 7.05 | 0.4%
O=C(O)c1cscn1.O=C(O)c1cscn1.[I][Pt][I] | 5.75 | 3.55 | 13.9 | -17.1 | 0.9 | 48%
COc1cc([C@H]2CC(=O)C[C@H](c3cc(OC)c(OC)c(OC)c3)C23C(=O)c2ccccc2C3=O)cc(OC)c1OC | -3 | 11.9 | -8.7 | 29.5 | 0.45 | 7%
O=S1(=O)CS(=O)(=O)OCCO1 | 26.2 | 6.8 | 14.7 | 31.9 | 10.7 | 16.8%
Cn1c(=O)n(C2(C)CSC2)c2ccccc21 | -27.2 | -14.6 | -46.1 | -3.95 | -3.35 | -33.9%
N#CC1CC12c1ccccc1C(=O)c1ccccc12 (configuration not stated) | -1.9 | 0.25 | 0.8 | -16.1 | -21.4 | -4.75%
NCc1ccccc1[N+](=O)[O-] | 11.4 | 6.2 | 3.5 | -1.6 | 3.5 | 12%
CC(C)(N)CNc1ccccc1 | -0.55 | -4.95 | -9.85 | -11.1 | 15.7 | -4.4%
NC(=O)CCC(Nc1c2ccccc2nc2ccccc12)C(=O)O (configuration not stated) | 23.1 | 3.85 | 15.7 | 28.6 | 1.4 | 48.2%
COc1ccc(C2OCC(COC(C)=O)O2)cc1OC (configuration not stated) | -11 | 6.4 | 1.2 | -17.9 | 26.5 | 10.4%
COc1ccc(OC)c(Cc2ccc(NC(C)=O)cc2)c1 | 4.75 | -2.15 | 3.3 | -38.2 | -0.75 | -2.65%
O=C(O)c1ccccc1SC(Sc1ccccc1C(=O)O)c1ccc(Cl)cc1 | 4.8 | -9.15 | -9 | -11.9 | -4.1 | 15.2%
CCOC(=O)C(CCSC)(CCSC)C(=O)OCC | -41.4 | -56.7 | -31.7 | 11.8 | 20.4 | -13.1%
COc1ccc(/C=N/NC(=O)NNC(=O)c2cc([N+](=O)[O-])cc([N+](=O)[O-])c2)cc1OC | 33.2 | 13.3 | 36.7 | 15.4 | 3.6 | 32.4%
CN(CCNC(=O)NCCCCCCNC(=O)NCCN(C)c1ccccc1)c1ccccc1 | -6 | -44 | -6.7 | -33.2 | 3.45 | -5.05%
O=C(O)CCn1cnc2c(=S)nc[nH]c21 | -23.2 | -23.1 | -28.4 | -3.05 | -54.6 | -16.5%
Cc1nn2c(=O)n(-c3cccc(-n4nnc5c(-c6ccccc6)c(C)nn5c4=O)c3C)nnc2c1-c1ccccc1 | 33.9 | 40.4 | 30.2 | 46.1 | 43.2 | 43.9%
CSc1nc(SC)c2nc(SC)n(-c3ccccc3)c2n1 | -2.7 | -16.1 | 7.85 | -10.3 | 3.85 | -2.75%
Cc1nc2cc(Nc3ccccc3C(=O)O)ccc2s1 | -43.3 | -36.6 | -50.6 | -0.7 | -22.2 | -25.9%

SMILES | growth inhibition [1] [%] | growth inhibition [2] [%] | growth inhibition [3] [%] | growth inhibition [4] [%] | growth inhibition [5] [%] | growth inhibition [6]
O=c1[nH]c(=O)n(COCCO)cc1-c1ccccc1 | -8.75 | -5.65 | 1.9 | 5.75 | -1.25 | -2.9%
CCOC(C[N+](C)(C)C)OCC | 9.7 | -25.6 | 2.4 | 8 | 30 | 0.3%
CC1=C(CCC(C)N)C(C)(C)CCC1 (configuration not stated) | 29 | 14.7 | 28 | 7.75 | 11.4 | 12.8%
C=Cc1cc2c(cc1O)CC[C@@H]1[C@@H]2CC[C@]2(C)[C@@H](O)CC[C@@H]12 | 17.4 | 17.4 | 36.8 | 29.7 | 22.9 | 36.1%
N#Cc1c(C(=O)NN)c2c(-c3ccc4ccccc4c3)n[nH]c(=O)c2[nH]c1=O | 20.4 | 23.4 | 30.4 | 4.1 | 7.1 | 42.9%
COc1cc(C=O)cc(O)c1O | 11.8 | 3.05 | -10.6 | -19.2 | -1.9 | -0.6%
NC(=S)N/N=C/c1ccc(OC(=O)Cc2ccccc2)cn1 | 19.7 | -6.6 | 10.1 | 7.1 | 4.55 | 16.4%
Cc1cn(C2CC(O)C(COC(=O)C(C)(C)C)O2)c(=O)[nH]c1=O (configuration not stated) | 16.9 | -0.35 | 3.85 | -0.1 | -18.5 | -47.5%
CC1(C)CCC[C@@]2(C)C1C[C@H](O)[C@@]1(C)O[C@@](C)([C@H](O)CO)CCC21 (some centres not stated) | 28.6 | 33 | 56 | 69.1 | 29.2 | 70.9% (active)
CC(=O)c1c[nH]cc1CO | -1.7 | 7.8 | 8.85 | 11.3 | 11.6 | -7.75%
COc1cc(CNC(=S)CCCCCCCCCCC(C)C)ccc1O | -20.1 | -23.6 | -4.5 | -26.4 | 15.2 | -21.4%
NC(=O)SCC(=O)Nc1ccc2ncccc2c1 | -18.9 | 4.7 | -22.8 | -27.2 | -8.15 | 2.8%
CC(C)(C)c1cc(-c2c3nc(c(-c4cc(C(C)(C)C)cc(C(C)(C)C)c4)c4ccc([nH]4)c(-c4cc(C(C)(C)C)cc(C(C)(C)C)c4)c4nc(c(-c5cc(C(C)(C)C)cc(C(C)(C)C)c5)c5ccc2[nH]5)C=C4)C=C3)cc(C(C)(C)C)c1 | 19.8 | 15.4 | 24.2 | 23.3 | 2.6 | 31.2%
COc1ccc(/C=C2\CCC(C)(CN(C)C)C2=O)cc1 (configuration not stated) | 36.5 | 14.6 | 8.15 | 21.1 | 4.35 | 43%
CCOC(=O)C1Cc2ccccc2OC1=O (configuration not stated) | -9.4 | -15.2 | 20.4 | 12.8 | 9.55 | 3.85%
CC(=O)Nc1ccc(C(=O)NN2C(=O)C(Cl)/C2=C/c2ccco2)cc1 (configuration not stated) | 1.1 | -8.55 | -28.8 | -4.75 | -22.8 | -20.4%
N#Cc1ccccc1NC(=O)C(=O)C(C(=O)c1ccccc1-c1ccccc1)C1OC(=O)c2ccccc21 (configuration not stated) | 24.4 | 5.25 | 11.7 | -43 | 2.25 | 0.95%
CC(=O)NNc1nc(C)c(C(/C=C/c2ccc(Cl)cc2)=N/NC(=S)NN)s1 | 34.1 | 20.4 | 45 | 15.8 | 11.8 | 9.75%
